From PubChem BioAssay
Cycloheximide cs: counter-screen for Shiga toxin inhibitors: cycloheximide protein synthesis inhibition. max response, %. AID 2314. cell reporter, cycloheximide protein synthesis inhibition counterscreen. 12% of 300,000 active; in the data active = max response mostly above about 13%, no sharp cut-off; inactive = mostly below about 14%; note: read at 38.3 µM for the half of the compounds with a filed dose; 0% is about no effect
AmpC detergent: AmpC beta-lactamase inhibition with detergent present; AmpC hydrolysis of nitrocefin, absorbance 480 nm, 0.01% Triton; P00811; Potency, µM (highest dose often 114 µM), without a hit: at the highest dose activity change, negative = inhibition, actives largely listed as inhibitors; AID 485294; 0.041% of 370,000 active;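 note: potency is the fitted concentration of half-maximal effect; 0% = no-compound wells and -100% = no-enzyme wells; nearly all actives have a fitted effect of over 25% in size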
Target sequence (P00811 whole entry, looked up): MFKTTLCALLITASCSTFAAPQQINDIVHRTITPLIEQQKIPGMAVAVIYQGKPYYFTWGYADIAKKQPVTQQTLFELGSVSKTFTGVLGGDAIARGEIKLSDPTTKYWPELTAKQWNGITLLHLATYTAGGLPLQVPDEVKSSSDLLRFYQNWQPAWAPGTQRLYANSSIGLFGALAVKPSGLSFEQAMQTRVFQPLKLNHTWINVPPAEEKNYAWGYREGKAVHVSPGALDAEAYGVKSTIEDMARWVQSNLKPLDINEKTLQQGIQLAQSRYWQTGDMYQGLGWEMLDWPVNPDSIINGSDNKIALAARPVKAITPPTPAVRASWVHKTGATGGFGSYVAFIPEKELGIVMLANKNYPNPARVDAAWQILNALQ
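AmpC (5.3 nM in the dispensed reagent) in 20 mM phosphate pH 7.0 with 0.01% (detergent screen) or 0.0001% Triton X-100 was preincubated with compounds for 15 min at room temperature. Nitrocefin was then added from an 800 uM solution, and hydrolysis was followed at 480 nm.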
Shiga inhibitor: Shiga toxin inhibition | AID 2315 | Vero cells, Shiga toxin protein synthesis inhibition reporter | inhibition, % at 38.7 µM | 9.2% of 290,000 active; in the data active = inhibition mostly above about 28%, no sharp cut-off; inactive = mostly below about 43%; note: 0% is about no effect
NS1 function inh: blocks influenza NS1 protein function | Potency, µM (top dose mostly 46.1 µM), without a hit: at the highest dose activity, positive = more growth | 0.4% of 270,000 active; calls by dose curve; note: potency is the fitted concentration of half-maximal effect; actives are rising curves; nearly all actives have a fitted effect of over 50% in size
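Compounds were scored for reversing the slow growth caused by influenza A NS1 in S. cerevisiae, measured by optical density at 600 nm. Assay medium contained 2% galactose at pH 6.0; NS1-free yeast of the same strain were the positive control.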
AmpC inh no detg: AmpC beta-lactamase inhibition without detergent; AmpC nitrocefin hydrolysis, absorbance 480 nm, 0.0001% Triton; Potency, µM (titrated, usually from 57.1 µM), inactives show top-dose activity change, negative = inhibition, hits mostly inhibitors; 0.52% of 330,000 active; AID 485341;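 note: potency is the fitted concentration of half-maximal effect; plate controls were no compound for no effect and no enzyme for full effect; nearly all actives have a fitted effect of over 20% in size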
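20 mM phosphate pH 7.0 + 0.01% (detergent screen) or 0.0001% Triton X-100; 5.3 nM AmpC reagent; cpd preinc 15 min RT; nitrocefin (800 uM stock) to start; A480 q20 s × 4 min; Activity was normalised to no-enzyme and no-compound control wells.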
Numbers without * were called inactive. The sample as a whole holds a higher share of hits than the screen did. Unless noted, calls come from the whole dose curve; as a rule, active = well fitted curve in the direction sought with a large enough effect; inconclusive = small, poorly fitted or top-dose-only effect, or another doubt; inactive = no such curve, though single readings can be large; an effect the other way counts as inactive or inconclusive.

What do the screens show for `Cc1nn(CC(=O)N2CCN(c3ccccc3)CC2)c(=O)c2cc3cc(F)ccc3n12`?
AmpC detergent: 13%

What do the screens show for `O=C(NCc1ccccc1)c1ccccc1NC(=O)C1CCCCC1`?
Cycloheximide cs: 8; AmpC detergent: 6%; Shiga inhibitor: 8; NS1 function inh: -72%; AmpC inh no detg: -5%

Results for Clc1ccc(CNc2ncccn2)cc1 ?
Cycloheximide cs: 26*; AmpC detergent: 0%; Shiga inhibitor: 43*; NS1 function inh: 2%; AmpC inh no detg: -17%

What do the screens show for `O=C1C=C(NC2=CC3OC(c4ccccc4)OCC3OC2=O)CCC1` (stereo not drawn)?
Cycloheximide cs: 27*; AmpC detergent: -18%; Shiga inhibitor: 35*; NS1 function inh: -15%; AmpC inh no detg: -14%

What do the screens show for `CC(C)C(=O)OCc1cn(-c2ccc(Cl)c(Cl)c2)nn1`?
Cycloheximide cs: 10; AmpC detergent: inconclusive; Shiga inhibitor: 14; AmpC inh no detg: 0%

What do the screens show for `CCOC(=O)N1CCN(CC(=O)c2ccc(O)c(C)c2O)CC1`?
Cycloheximide cs: 31*; AmpC detergent: -12%; Shiga inhibitor: 33; NS1 function inh: 8%; AmpC inh no detg: -22%

Results for COC(=O)c1ccc(/C=N/NC(=O)C(=O)NCc2ccccc2)cc1 ?
Cycloheximide cs: 8; AmpC detergent: -7%; Shiga inhibitor: 9; AmpC inh no detg: 5%

What do the screens show for `CC(C)c1ccc(/C=N/NC(=O)c2ccccc2Cl)cc1`?
Cycloheximide cs: 46*; AmpC detergent: 0%; Shiga inhibitor: 107*; AmpC inh no detg: -20%

How did CC1CCCN(S(=O)(=O)c2ccc(NC(=O)C3CCN(C(=O)c4ccco4)CC3)cc2)C1 (stereo not drawn) do in these assays?
Cycloheximide cs: -6; AmpC detergent: 0%; Shiga inhibitor: 17; NS1 function inh: -7%; AmpC inh no detg: 25%

Results for C/C(=N\N=C\c1ccccc1F)c1nnn(-c2nonc2N)c1C ?
Cycloheximide cs: 16*; AmpC detergent: -12%; Shiga inhibitor: 80*; NS1 function inh: -3%; AmpC inh no detg: -20%

What do the screens show for `COc1ccc(NC(=O)C(c2ccccc2)c2ccccc2)cn1`?
Cycloheximide cs: -3; AmpC detergent: 5%; Shiga inhibitor: 31; NS1 function inh: -13%; AmpC inh no detg: 5%

Results for COc1ccccc1N1CCN(/N=C/c2cc(OC)c(OC)c(OC)c2)CC1 ?
Cycloheximide cs: 9; AmpC detergent: -4%; Shiga inhibitor: 15; NS1 function inh: inconclusive; AmpC inh no detg: 84%

How did CCOc1ccc(CNC(=O)CCCOc2cc(=O)n(C)c3ccccc23)cc1 do in these assays?
Cycloheximide cs: -3; AmpC detergent: inconclusive; Shiga inhibitor: -8; NS1 function inh: -1%; AmpC inh no detg: 78%

How did Cc1ccc(OCC(O)CN2C(=O)NC(C)(C)C2=O)cc1 (stereo not drawn) do in these assays?
Cycloheximide cs: -4; AmpC detergent: -7%; Shiga inhibitor: -2; NS1 function inh: 2%; AmpC inh no detg: -10%

How did Cc1cccc(OCC(=O)Nc2nonc2-c2ccc(Br)cc2)c1C do in these assays?
AmpC detergent: -8%

How did Cc1ccc2c3c(cccc13)-c1ccccc1C2=O do in these assays?
Cycloheximide cs: 28*; AmpC detergent: inconclusive; Shiga inhibitor: 14; NS1 function inh: -7%; AmpC inh no detg: -20%

What do the screens show for `Cc1ccc(C(C)C)c(OCC(=O)Nc2nc3c(s2)CCCC3)c1`?
AmpC detergent: 15%

What do the screens show for `Cc1nc(N2CCN(c3ccccc3)CC2)nc2c1C(=O)CCC2`?
Cycloheximide cs: 13; AmpC detergent: -4%; Shiga inhibitor: 22; NS1 function inh: -143%; AmpC inh no detg: -27%

What do the screens show for `Cc1ccccc1CNC(=O)CCc1ccccc1`?
Cycloheximide cs: 18*; AmpC detergent: 5%; Shiga inhibitor: 35; NS1 function inh: -4%; AmpC inh no detg: -2%

Results for Cc1ccc(CN2CCN(C3CCN(C(=O)OC(C)(C)C)CC3)C(=O)C2=O)cc1 ?
AmpC detergent: -13%

What do the screens show for `O=c1[nH]c2ccccc2nc1-c1c[nH]c2ccccc12`?
Cycloheximide cs: 26*; AmpC detergent: inconclusive; Shiga inhibitor: 34; NS1 function inh: 0%; AmpC inh no detg: -29%
